Format in all cases: functional
In experiment [1] the test system is Plasmodium falciparum. Nature of the experiment: GSK_TCMDC: Inhibition of Plasmodium falciparum 3D7 in whole red blood cells, using parasite LDH activity as an index of growth. Test compounds present at 2uM.
Experiment [2] has as its system Plasmodium falciparum. The experiment in a line: GSK_TCMDC: Inhibition of Plasmodium falciparum Dd2 in whole red blood cells, using parasite LDH activity as an index of growth. Test compounds present at 2uM.
In the next experiment the test system is HepG2. The experiment in a line: GSK_TCMDC: Percent inhibition of human HepG2 cell line. Test compounds present at 10uM.

SMILES strings stand for the structures.

For `COc1ccc(CN2CCC(CN3CC4(OC3=O)c3ccccc3-c3ccccc34)C2)c(O)c1` (configuration not stated), the figures for the Inhibition in the experiment with Plasmodium falciparum [1], in the experiment on Plasmodium falciparum [2] and with HepG2 were 100%, 79% and 22%, respectively.

As to `CCCCCCCCNc1c2ccc(Cl)cc2nc2ccc(OC)cc12.Cl`, the Inhibition with Plasmodium falciparum [1] turned out to be 89%; in the experiment with Plasmodium falciparum [2], 96%; with HepG2, 11%.

For the compound `CC(=O)Nc1[nH]c(-c2ccccc2)nc1C(N)=O`, the Inhibition came out at 99% in the experiment with Plasmodium falciparum [1], 0% in the experiment with Plasmodium falciparum [2] and 10% in the experiment on HepG2.

Regarding `CCCCCCCCOc1ccc(N2C(N)=NC(N)=NC2(C)C)cc1.Cl`, the Inhibition is given as 100% with Plasmodium falciparum [1], 0% in the experiment on Plasmodium falciparum [2] and 31% in the experiment with HepG2.

Regarding `O=C(Nc1cc(Cl)ccc1O)c1cnn2c(C(F)(F)F)cc(-c3cccs3)nc12`, the results for the Inhibition in the experiment with Plasmodium falciparum [1], in the experiment with Plasmodium falciparum [2] and in the experiment on HepG2 were 100%, 74% and 8%, respectively.

With `COc1cc(Br)c(S(=O)(=O)n2cc(CN3CCC(N)CC3)c3cc(Cl)ccc32)cc1OC.O=C(O)C(F)(F)F`, the figures for the Inhibition with Plasmodium falciparum [1], in the experiment on Plasmodium falciparum [2] and with HepG2 were 99%, 32% and 27%, respectively.

With `CN(C)Cc1ccc(-c2cc3c(-c4ccc(CN(C)C)cc4)ccnc3[nH]2)cc1.O=C(O)C(F)(F)F`, the results for the Inhibition with Plasmodium falciparum [1], in the experiment on Plasmodium falciparum [2] and with HepG2 were 100%, 96% and 86%, respectively.

As for `Cc1cccc(C)c1CNc1cccc(-c2nc(C)c(C)[nH]2)c1.Cl`, the Inhibition came out at 99% in the experiment with Plasmodium falciparum [1], 44% in the experiment with Plasmodium falciparum [2] and 58% in the experiment with HepG2.

For the compound `Cc1cc(N2Cc3ccccc3C2)nc(Nc2cccc(C#N)c2)n1`, the figures for the Inhibition with Plasmodium falciparum [1], in the experiment on Plasmodium falciparum [2] and with HepG2 were 100%, 97% and 6%, respectively.

`CCCc1cc(Cc2cnc(N)nc2N)cc(CCC)c1O.Cl`: the figures for the Inhibition with Plasmodium falciparum [1], with Plasmodium falciparum [2] and with HepG2 were 96%, 5% and 64%, respectively.

`O=C(Nc1cccc(CN2CCCN(Cc3ccc4c(c3)OCO4)CC2)c1)c1cc2ccccc2s1.O=C(O)C(F)(F)F`: the Inhibition with Plasmodium falciparum [1] worked out at 95%; with Plasmodium falciparum [2] it was 11%; with HepG2, 32%.

On to `CCN(CC)CCOc1c(Cl)cc(Cl)cc1CNCCCNc1cc(=O)c2ccccc2[nH]1`, for which the Inhibition with Plasmodium falciparum [1] is 97%; with Plasmodium falciparum [2], 6%; with HepG2, 11%.

In the case of `CCc1c[nH]c2c(N3CCCCC3=O)cc(C(=O)N[C@@H](Cc3ccccc3)[C@H](O)CNCc3cccc(OC)c3)cc12.O=CO`, the Inhibition in the experiment with Plasmodium falciparum [1] is 100%; with Plasmodium falciparum [2], 99%; in the experiment on HepG2, 8%.

Turning to `O=C(c1ccc(O)c(-c2cc(Cl)cc(Cl)c2)c1)N(CCO)CCO`, the figures for the Inhibition in the experiment with Plasmodium falciparum [1], in the experiment on Plasmodium falciparum [2] and in the experiment on HepG2 were 94%, 62% and 1%, respectively.

Take `Cc1nc(-c2cccc(C(F)(F)F)c2)n2nc(Nc3ccc(OCCN4CCCC4)cc3)ncc12`: the values for the Inhibition in the experiment on Plasmodium falciparum [1], with Plasmodium falciparum [2] and with HepG2 were 99%, 29% and 30%, respectively.

As for `COc1ccccc1C1CCN(CCCCNC(=O)c2ccc(/C=C/c3cc(Cl)cc(Cl)c3)cc2)CC1`, the results for the Inhibition with Plasmodium falciparum [1], with Plasmodium falciparum [2] and in the experiment with HepG2 were 96%, 30% and 36%, respectively.

As for `CCCNCc1ccc(-c2ccc(CN(CCOC)C(=O)Cc3cccnc3)cc2)nc1.O=C(O)C(F)(F)F`, the Inhibition with Plasmodium falciparum [1] came to 92%; with Plasmodium falciparum [2], 13%; in the experiment with HepG2, 10%.

As for `CCN(CCCN1CCCCC1)c1cc(C)nc(Nc2ccc3c(c2)CCC3)n1.O=C(O)C(F)(F)F`, the Inhibition in the experiment with Plasmodium falciparum [1] was found to be 100%; in the experiment on Plasmodium falciparum [2] it was 93%; in the experiment with HepG2 it was 32%.

In the case of `CCOC(=O)C(C(C)=O)C(c1ccccc1)C(C(C)=O)C(=O)OCC` (configuration not stated), the figures for the Inhibition in the experiment with Plasmodium falciparum [1], with Plasmodium falciparum [2] and in the experiment with HepG2 were 95%, 14% and 6%, respectively.

As to `Cc1ccccc1Cc1cccc(/N=C(\N)Nc2ccc(Cl)cc2)n1`, the results for the Inhibition with Plasmodium falciparum [1], in the experiment on Plasmodium falciparum [2] and in the experiment on HepG2 were 91%, 56% and 48%, respectively.

For the compound `O=C(O)C(F)(F)F.O=C1OC(c2ccccc2)(c2ccccc2)CN1CC1CCN(Cc2ccc(O)c(Cl)c2)CC1`, the Inhibition in the experiment on Plasmodium falciparum [1] was determined as 98%; with Plasmodium falciparum [2], 90%; in the experiment with HepG2, 26%.

As for `CN(C)c1ccnc2ccc(NC(=O)Nc3ccnc4ccccc34)cc12`, the results for the Inhibition in the experiment on Plasmodium falciparum [1], with Plasmodium falciparum [2] and in the experiment on HepG2 were 100%, 99% and 15%, respectively.

Take `Cc1cccc2nc(-c3ccc(-c4ccc(CN5CC(C)OC(C)C5)cc4)cc3)[nH]c12.O=C(O)C(F)(F)F` (configuration not stated): the results for the Inhibition in the experiment on Plasmodium falciparum [1], in the experiment on Plasmodium falciparum [2] and in the experiment with HepG2 were 97%, 96% and 37%, respectively.

For the compound `COc1ccc(-c2nonc2NC(=O)c2ccc(OC(C)C)cc2)cc1OC`, the Inhibition was determined as 100% in the experiment with Plasmodium falciparum [1], 99% with Plasmodium falciparum [2] and 11% in the experiment on HepG2.

`CCCCCOc1c(CCC)cc(Cc2cnc(N)nc2N)cc1CCC`: the Inhibition with Plasmodium falciparum [1] was determined as 94%; with Plasmodium falciparum [2], 0%; in the experiment with HepG2, 58%.

For `Cc1cc2c(cc1C(F)(F)F)N(C(=O)Nc1ccc(OCCN(C)C)c(C(F)(F)F)c1)CC2.Cl`, the Inhibition was found to be 93% in the experiment with Plasmodium falciparum [1], 23% in the experiment with Plasmodium falciparum [2] and 38% in the experiment on HepG2.

Take `O=C(NCC1CCCCC1)c1cc(=O)c2ccccc2o1`: the Inhibition came out at 98% in the experiment with Plasmodium falciparum [1], 77% in the experiment on Plasmodium falciparum [2] and 0% in the experiment on HepG2.

For the compound `CN1CCC(NCc2ccc(-c3cccc(S(=O)(=O)NCc4ccccc4)c3)cc2)CC1.O=C(O)C(F)(F)F`, the Inhibition is 100% in the experiment on Plasmodium falciparum [1], 94% in the experiment with Plasmodium falciparum [2] and 72% in the experiment with HepG2.

Take `CC(C)(CN)c1nc(-c2ccc(Cl)c(O)c2)c(-c2ccncc2)[nH]1.Cl`: the Inhibition was 97% in the experiment on Plasmodium falciparum [1], 98% in the experiment on Plasmodium falciparum [2] and 34% in the experiment on HepG2.

On to `COc1cc(NCC(CN)Cc2ccc3c(c2)OCO3)nc2ccccc12.Cl` (configuration not stated), for which the Inhibition came to 94% in the experiment with Plasmodium falciparum [1], 6% in the experiment on Plasmodium falciparum [2] and 41% in the experiment on HepG2.

`Cc1nc(N)nc(N)c1OCCCOc1ccccc1Br.Cl`: the Inhibition with Plasmodium falciparum [1] was determined as 94%; with Plasmodium falciparum [2], 96%; in the experiment on HepG2, 57%.

As for `CN(C)C(=O)CN1CCN(c2ncnc(N3CCc4c([nH]c5ccccc45)[C@@H]3c3ccc4c(c3)CCO4)n2)CC1`, the Inhibition with Plasmodium falciparum [1] is reported as 99%; with Plasmodium falciparum [2], 98%; in the experiment with HepG2, 12%.

Consider `c1ccc(CNc2nc(NCCc3c[nH]cn3)nc(NCc3cccc4ccccc34)n2)cc1`, for which the Inhibition was found to be 91% in the experiment with Plasmodium falciparum [1], 1% with Plasmodium falciparum [2] and 9% in the experiment on HepG2.

Take `COc1cc(Cc2cnc(N)nc2N)cc(OC)c1OC` [TRIMETHOPRIM]: the Inhibition with Plasmodium falciparum [1] was 88%; with Plasmodium falciparum [2], 2%; in the experiment with HepG2 it was 0%.

On to `COc1ccc2nccc([C@@H](O)CN3CCC(NC(=O)c4ccc(-c5ccc(C#N)cc5)cc4)CC3)c2c1`, for which the figures for the Inhibition in the experiment with Plasmodium falciparum [1], in the experiment with Plasmodium falciparum [2] and in the experiment with HepG2 were 100%, 91% and 42%, respectively.

Turning to `CCCC(C)N(Cc1ccc(C(C)(C)C)cc1)C(=O)c1cccc(OC)c1` (configuration not stated), the figures for the Inhibition with Plasmodium falciparum [1], in the experiment on Plasmodium falciparum [2] and in the experiment with HepG2 were 100%, 89% and 9%, respectively.

With `COc1ccc(S(=O)(=O)N2CCC3(CC2)OCC(=O)NC3c2ccc(Cl)c(Cl)c2)cc1` (configuration not stated), the Inhibition in the experiment with Plasmodium falciparum [1] is on record as 91%; in the experiment with Plasmodium falciparum [2], 44%; in the experiment with HepG2, 0%.

Turning to `Cc1ccc(C)c2sc(N3CCN(C(=O)c4ccc([N+](=O)[O-])o4)CC3)nc12`, the Inhibition in the experiment with Plasmodium falciparum [1] was 96%; in the experiment with Plasmodium falciparum [2] it was 89%; with HepG2 it was 0%.

Take `Nc1nccc2ccc(-c3cccc(OCc4ccccc4)c3)cc12.O=C(O)C(F)(F)F`: the results for the Inhibition in the experiment with Plasmodium falciparum [1], with Plasmodium falciparum [2] and with HepG2 were 100%, 81% and 47%, respectively.

As for `FC(F)(F)c1ccc2[nH]c(-c3cccc(-c4ccc(CNCC5CCCO5)cc4)c3)nc2c1.O=C(O)C(F)(F)F` (configuration not stated), the Inhibition in the experiment on Plasmodium falciparum [1] was determined as 99%; in the experiment with Plasmodium falciparum [2], 99%; in the experiment on HepG2 it was 29%.

`COc1ccc2ncc(F)c(CCN3CCC4(CC3)COC(c3cc5c(cn3)OCCO5)=N4)c2n1.O=C(O)C(=O)O`: the Inhibition was determined as 89% with Plasmodium falciparum [1], 83% in the experiment on Plasmodium falciparum [2] and 79% in the experiment on HepG2.

Take `Cc1nc2c(c([O-])c1Cl)-c1ccc(Oc3cccc(C(F)(F)F)c3)cc1C2=O.[Na+]`: the Inhibition in the experiment on Plasmodium falciparum [1] amounted to 94%; in the experiment on Plasmodium falciparum [2] it was 95%; in the experiment on HepG2 it was 25%.

Consider `c1cc(CNC2Cc3ccc(-c4cccs4)cc3C2)cc(-n2ccnc2)c1` (configuration not stated), for which the Inhibition is 100% in the experiment with Plasmodium falciparum [1], 63% in the experiment on Plasmodium falciparum [2] and 0% in the experiment on HepG2.

Consider `NS(=O)(=O)Cc1cccc(-c2ccnc3ccc(-c4cccc(S(N)(=O)=O)c4)cc23)c1`, for which the Inhibition in the experiment with Plasmodium falciparum [1] is 98%; in the experiment on Plasmodium falciparum [2], 42%; with HepG2, 39%.

For `Nc1ncc(-c2ccc3nccc(-c4ccncc4)c3c2)cc1S(=O)(=O)N1CCCCC1`, the figures for the Inhibition with Plasmodium falciparum [1], in the experiment with Plasmodium falciparum [2] and in the experiment on HepG2 were 100%, 100% and 25%, respectively.

As to `Cc1cccc(CN2CCC(C(=O)Nc3ccc(-c4nc5ccccc5[nH]4)cc3)CC2)n1`, the Inhibition in the experiment on Plasmodium falciparum [1] came to 96%; with Plasmodium falciparum [2], 3%; with HepG2, 0%.

Consider `CN1CCN(CCCN(Cc2cccc(-c3ccc(CNCCc4ccccc4)cc3)c2)C(=O)c2cccs2)CC1.O=C(O)C(F)(F)F`, for which the Inhibition was determined as 100% in the experiment with Plasmodium falciparum [1], 97% in the experiment on Plasmodium falciparum [2] and 86% in the experiment with HepG2.

Regarding `O=C(Nc1cc(C(F)(F)F)cc(C(F)(F)F)c1)Nc1ccc(Cl)c(Cl)c1`, the figures for the Inhibition with Plasmodium falciparum [1], with Plasmodium falciparum [2] and in the experiment with HepG2 were 100%, 100% and 58%, respectively.

With `Cc1cccc(CNc2nc(C)cc(N[C@@H](Cc3ccccc3)C(=O)NC3CCCC3)n2)c1.O=C(O)C(F)(F)F`, the Inhibition in the experiment on Plasmodium falciparum [1] is reported as 100%; in the experiment with Plasmodium falciparum [2] it was 97%; with HepG2 it was 51%.

Values taken from ChEMBL document CHEMBL1157539, “Thousands of chemical starting points for antimalarial lead identification” (Nature, 2010).
